Bioassay records: PubChem BioAssay, The Scripps Research Institute Molecular Screening Center
CHO-K1 Ca antag: counter-screen for M1 antagonists: effect in parental CHO-K1 cells | AID 602250 | inhibition, % at 3 µM | ATP-induced calcium, Fluo-8 fluorescence | actives 0.6% (n = 360,000);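 active = inhibition above a per-plate cutoff, the plate's mean sample inhibition plus 3 SD, cut at about 24% in these data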;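 note: 0% = DMSO plus EC80 ATP and 100% = DMSO alone without ATP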
CHRM1 PAM: potentiates human M1 receptor response to acetylcholine; P11229; CHO-K1 hM1, Fluo-8 calcium fluorescence, ACh EC20; 0% = ACh EC20, 100% = maximal ACh; activation, % at 3 µM; actives 0.088% (n = 360,000); AID 588819; in the data active = activation above about 19%, passing the limit was not always enough
Target sequence (P11229 whole entry, looked up): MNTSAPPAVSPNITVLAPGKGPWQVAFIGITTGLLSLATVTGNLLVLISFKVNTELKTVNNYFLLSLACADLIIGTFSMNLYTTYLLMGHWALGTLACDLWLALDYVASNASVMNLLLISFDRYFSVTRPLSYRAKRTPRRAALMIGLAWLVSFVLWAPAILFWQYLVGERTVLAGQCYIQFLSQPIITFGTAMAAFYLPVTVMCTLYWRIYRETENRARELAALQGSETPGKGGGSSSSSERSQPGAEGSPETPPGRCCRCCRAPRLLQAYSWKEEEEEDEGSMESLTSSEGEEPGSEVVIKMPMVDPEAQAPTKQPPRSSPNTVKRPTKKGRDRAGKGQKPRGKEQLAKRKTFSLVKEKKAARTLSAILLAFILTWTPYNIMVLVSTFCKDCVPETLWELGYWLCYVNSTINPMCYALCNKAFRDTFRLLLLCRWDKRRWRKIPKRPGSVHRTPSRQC
M1 ag: activates human CHRM1 receptor; actives 0.33% (n = 360,000); CHO-K1 hM1, Fluo-8 calcium fluorescence, agonist mode; 0% DMSO, 100% acetylcholine EC100; activation, % at 3 µM; P11229;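 active = activation above the run's mean compound activation plus 3 SD, cut at about 16% in these data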;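 note: peak over basal fluorescence ratio within a 140 s kinetic read after compound addition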
CHRM1 antagonist: human CHRM1 antagonism; P11229; CHO-K1 hM1, Fluo-8 calcium fluorescence, ACh EC80 antagonist; inhibition, % at 3 µM; actives 1.3% (n = 360,000); AID 588852;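 active = percent inhibition above its own plate's cutoff, namely the mean of that plate's compound wells plus 3 SD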;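 note: peak over basal fluorescence ratio during 140 s after agonist addition; 0% = ACh EC80 plus DMSO and 100% = DMSO alone without agonist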
CHO-K1 Ca ag: nonselective activator or artifact in parental CHO-K1 cells; Fluo-8 calcium fluorescence; scaled to maximal ATP response, vehicle zero; activation, % at 3 µM; actives 0.48% (n = 360,000); AID 602248; in the data active = activation above about 15%;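 note: untransfected CHO-K1 host cells lacking M1 receptor as counterscreen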
CHO-K1 Ca PAM: M1 PAM counterscreen hit in parental CHO-K1 cells; ATP EC20, Fluo-8 calcium fluorescence; 0% at ATP EC20, 100% at ATP max; actives 0.02% (n = 360,000); activation, % at 3 µM;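 active = activation above the run cutoff, the mean activation of all test compounds plus 3 SD, cut at about 40% in these data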;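 note: peak over basal fluorescence ratio in a 140 s read after ATP addition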
An asterisk follows results filed as active. Sampled rows, rich in hits. Any-hit rate of the full collection: about 2.3%.

SMILES	CHO-K1 Ca antag	CHRM1 PAM	M1 ag	CHRM1 antagonist	CHO-K1 Ca ag	CHO-K1 Ca PAM
Cc1ccc(NC(=O)/C(=C\c2ccc([N+](=O)[O-])cc2)NC(=O)c2ccccc2)cc1	0	2	-3	0	0	6
O=C1CN(C(=O)COC(=O)CCc2ccccc2O)c2ccccc2N1	-15	-1	-2	-2	3	17
O=C(Nc1cccnc1)c1cc(-c2ccc(Cl)cc2Cl)on1	-24	8	-5	0	0	11
O=C(c1cc(COc2ccc3ncccc3c2)on1)N1CCCCCC1	16	-7	5	29	13	2
C(#CCN1CCOCC1)COCCCOC(c1ccccc1)c1ccccc1	-36	-4	-10	-3	0	-9
CCN(CC)C(=O)N1CCN(S(=O)(=O)c2ccccc2)CC1	-17	28*	-1	-26	1	16
CCCc1nnc(NC(=O)Cn2c(=O)oc3ccccc32)s1	-10	6	2	-2	3	20
COc1ccc(NC(=O)c2oc3ccc(S(=O)(=O)N4CCC5(CC4)OCCO5)cc3c2C)cc1	7	-22	3	34*	13	-2
Cc1ccc(S(=O)(=O)NCCNC(=O)c2ccccc2)cc1	-4	5	-3	4	0	10
Nc1nonc1-n1nnc(C(=O)N/N=C/c2ccc(F)cc2)c1-c1cccs1	-12	4	19*	-1	7	6
Cc1ccc(NC(=O)C2(C)CCCN(C(C)C)C2)cc1C (stereo not given)	6	6	-4	-2	0	-7
COc1ccc(CNCCNC(=O)c2nonc2N)cc1OC	23	9	-4	4	0	-5
Cc1ccc(-c2nc3ncccc3o2)cc1NC(=O)c1cccs1	26*	5	-5	-9	0	-14
CC(=O)c1ccc(S(=O)(=O)NCc2ccc(C(=O)NCC(c3ccccc3)N(C)C)cc2)cc1 (stereo not given)	-14	-30	-11	25*	2	6
Cc1ccccc1OCc1nc2ccccc2c(=O)n1NC(=O)c1ccco1	-7	4	18*	-31	5	18
CCCCOCCCNc1ncnc2c1[nH]c1ccccc12	30*	-22	4	35*	11	-8
Cc1ccccc1OC(C)C(=O)Nc1cccnc1 (stereo not given)	-1	14	0	-10	0	-13
Oc1ccc(/C=N/Nc2nc(-c3cccnc3)nc3ccccc23)c(O)c1	-5	-3	-1	9	6	12
CCOC(=O)CN1c2ccccc2NC(=O)CC1C (stereo not given)	-29	12	-4	-14	1	43*
O=C(NCc1ccco1)/C(=C\c1cccs1)NC(=O)c1ccco1	-8	15	3	-4	0	23
CN(C)CCNc1ncnc2oc(-c3ccccc3)c(-c3ccccc3)c12	8	-7	-7	10	16*	9
O=C1c2ccccc2C(=O)N1c1ccc(S(=O)(=O)N2CCCCC2)cc1	-15	11	-3	-13	3	14
O=C(c1ccc([N+](=O)[O-])o1)N(Cc1nnc(-c2ccccc2Cl)o1)C1CC1	14	-10	-9	27*	0	-11
COc1ccc(-n2nnnc2CNC(=O)C2CC(=O)N(c3ccc(F)cc3)C2)cc1 (stereo not given)	28*	10	2	-10	0	-16
O=C(Cc1ccc(S(=O)(=O)N2CCOCC2)s1)N1CCN(c2cccc(C(F)(F)F)c2)CC1	19	-12	2	38*	18*	-5
SMILES	CHO-K1 Ca antag	CHRM1 PAM	M1 ag	CHRM1 antagonist	CHO-K1 Ca ag	CHO-K1 Ca PAM
C=CC[n+]1c(/C=C2\C=Cc3cc(C)ccc3N2CC)ccc2ccccc21	38*	-14	3	54*	16*	-7
COc1ccc(C(C)NC(=S)NCc2ccc(F)cc2)cc1OC (stereo not given)	9	12	-2	-6	3	-1
C[C@@]12C(=O)N(c3ccc(F)cc3)C(=O)N1[C@@H]1c3ccccc3OC[C@@H]1[C@H]2c1ccccc1	-3	9	0	3	0	-13
N#CCN(C(=O)CSc1nnc(C2CC2)n1C1CC1)c1ccccc1	-7	14	-4	-10	1	18
FC(F)(F)c1cccc(-c2nc3nc(Cl)c(Cl)nc3[nH]2)c1	6	-11	5	33	18*	-17
O=C(Nc1ccccc1)Nc1ccc2snnc2c1	21	-9	9	20	14	5
CCC(C)c1ccc(C(C)NC(=S)NCc2ccc(F)cc2)cc1 (stereo not given)	0	-17	-6	34*	2	-2
CCOc1ccc(-c2c(C(=O)N/N=C/c3cccs3)nnn2-c2nonc2N)cc1	3	3	11	3	3	17
Cc1c(C(=O)NCc2ccc([N+](=O)[O-])cc2)sc(=O)n1Cc1ccc(-c2ccccc2)cc1	0	9	4	-6	0	18
Cc1ccc(NC(=O)COC(=O)c2ccccc2F)cc1S(=O)(=O)N1CCCCC1	-10	-8	0	9	7	-13
CC1(C(=O)NCc2cccc(C(F)(F)F)c2)CCN1Cc1ccc2ccccc2c1 (stereo not given)	-8	-19	-8	32*	1	10
CC1CCN(S(=O)(=O)c2ccc(Oc3ccc([N+](=O)[O-])cc3)cc2)CC1	0	-18	-6	30*	5	-2
Cc1ccc(C(=O)NCCc2nc3ccccc3[nH]2)cc1[N+](=O)[O-]	24*	-6	-1	5	1	-12
O=C(c1cccc(C(F)(F)F)c1)C1CCCN(Cc2cccn2-c2ccccn2)C1 (stereo not given)	0	-36	-14	35*	2	5
CN(C)C(CNC(=O)c1cccc(NS(=O)(=O)c2ccc(Br)cc2)c1)c1ccco1 (stereo not given)	3	-26	-7	70*	1	1
O=C(c1ccc(N2C(=O)c3ccccc3C2=O)cc1)N1CCN(S(=O)(=O)c2ccccc2F)CC1	-10	0	-4	-6	4	14
OC(CNC1CCCc2ccccc21)COc1ccc2ccccc2c1 (stereo not given)	-6	6	-1	6	7	27
CCN1CCN(c2ccc(NC(=O)CCc3c(C)nc4c(-c5ccccc5)c(C)nn4c3C)cc2)CC1	4	-24	-11	37*	2	0
Nn1c(COc2cccc(Cl)c2)nc2ccccc2c1=O	2	-3	-6	7	25*	11
CS(=O)(=O)N(CC(=O)NCCC1=CCCCC1)C1CCCCC1	-4	4	-1	-4	0	7
